Experimental data: paper PMC4336329 (PLoS ONE, 2015)
In all, about 310,000 compounds went through this assay and about 14,000 (4.5%) showed an effect of 50% or more. The effect is printed as a negative number. The list comes from a sample in which strong results are over-represented; it also holds similar structures and randomly drawn compounds.

These compounds were tested against human ether-à-go-go-related gene (hERG) potassium channel (human, UniProt Q12809) (assay: primary screen, population patch clamp on CHO cells stably expressing hERG; higher = less effect of the substance).
human ether-à-go-go-related gene (hERG) potassium channel, sequence (Q12809 whole entry, looked up): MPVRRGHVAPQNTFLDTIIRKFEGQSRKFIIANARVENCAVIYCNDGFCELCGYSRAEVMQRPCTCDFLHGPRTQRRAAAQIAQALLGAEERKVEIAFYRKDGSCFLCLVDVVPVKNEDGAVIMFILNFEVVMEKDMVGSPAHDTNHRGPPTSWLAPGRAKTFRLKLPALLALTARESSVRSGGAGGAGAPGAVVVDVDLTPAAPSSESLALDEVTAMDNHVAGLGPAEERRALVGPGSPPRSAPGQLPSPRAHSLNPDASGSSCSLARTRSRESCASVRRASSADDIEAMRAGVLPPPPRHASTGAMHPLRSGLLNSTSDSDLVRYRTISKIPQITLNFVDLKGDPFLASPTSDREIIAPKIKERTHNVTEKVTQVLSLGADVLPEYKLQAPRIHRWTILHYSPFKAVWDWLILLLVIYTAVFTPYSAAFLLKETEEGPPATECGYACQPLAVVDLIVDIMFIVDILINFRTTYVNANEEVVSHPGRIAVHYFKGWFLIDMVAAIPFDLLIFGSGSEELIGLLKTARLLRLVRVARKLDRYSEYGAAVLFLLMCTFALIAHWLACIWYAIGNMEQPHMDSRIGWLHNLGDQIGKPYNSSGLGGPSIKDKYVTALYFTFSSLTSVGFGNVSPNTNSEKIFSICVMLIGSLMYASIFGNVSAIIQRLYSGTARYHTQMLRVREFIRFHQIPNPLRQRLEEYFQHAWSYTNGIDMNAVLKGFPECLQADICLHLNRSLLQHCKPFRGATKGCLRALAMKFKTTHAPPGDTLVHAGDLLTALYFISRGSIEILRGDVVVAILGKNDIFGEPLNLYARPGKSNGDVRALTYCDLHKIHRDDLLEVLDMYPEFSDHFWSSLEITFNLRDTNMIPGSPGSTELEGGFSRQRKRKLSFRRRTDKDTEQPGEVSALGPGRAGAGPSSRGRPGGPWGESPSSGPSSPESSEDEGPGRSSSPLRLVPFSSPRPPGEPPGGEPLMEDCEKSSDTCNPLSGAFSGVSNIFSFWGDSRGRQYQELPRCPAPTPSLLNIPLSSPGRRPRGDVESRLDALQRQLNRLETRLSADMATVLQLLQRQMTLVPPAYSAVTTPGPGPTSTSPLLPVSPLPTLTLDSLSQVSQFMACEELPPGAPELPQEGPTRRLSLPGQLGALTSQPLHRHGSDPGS
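Note: peak tail current of the secondary pulse compared with the same well before compound.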

Compound	hERG current change (%, negative = inhibition) at 10uM
CCc1nn(C(C)C(=O)N2CCN(c3ccccc3)CC2)c(=O)c2cc3occc3n12 (stereo not shown)	-25.3%
OC(CNCc1ccccc1Cl)COc1ccc(F)cc1 (stereo not shown)	-21.3%
C/C(=N\NC(=O)c1cc(-c2ccncc2)nc2ccccc12)c1ccc(OC(F)F)cc1	-56.1%
Cc1cc(N2CCN(c3ccccc3)CC2)nc(-c2ccccc2)n1	-30.9%
Cc1ccc(S(=O)(=O)N(C)c2ccccc2C(=O)Nc2c(F)cccc2F)cc1	3.31%
CCOC(=O)C1(Cc2ccc(Cl)cc2)CCN(C(C)Cc2ccc(O)c(OC)c2)CC1 (stereo not shown)	-70.8%
COC(=O)c1ccc(OCC(O)CNC2CCCC2)cc1.Cl (stereo not shown)	13.3%
CC1CCN(C(=O)CCc2nnc(-c3ccccc3)o2)CC1	-5.83%
CC1(C)Nc2ccccc2C(=O)N1c1ccccc1	20.5%
COc1ccc2c(c1)c(CC(=O)Nc1cccc(S(N)(=O)=O)c1)c(C)n2C(=O)c1ccc(Cl)cc1	1.02%
C/C(=N/Nc1nc(-c2ccccc2)cc(-c2ccc(F)cc2)n1)c1cccc(N)c1	3.2%
O=C(OCC(=O)N1CCN(C(=O)c2ccco2)CC1)c1ccc(Cl)cc1	-38.7%
CCn1c(SCC(=O)Nc2cc(C)c(Cl)cc2OC)nnc1-c1ccco1	-4.93%
CN(C)CCCN(C(=O)c1ccc(S(=O)(=O)N2CCCCCC2)cc1)c1nc2cc3c(cc2s1)OCCO3.Cl	-59.7%
Cc1ccc(Nc2cc(C)nc(N3CCOCC3)n2)cc1	6.18%
CCN(CC(=O)NCc1ccc(Cl)cc1)C(=O)NCc1ccc(Cl)cc1	-48.4%
O=C(NCCc1ccccn1)c1ccc(OC2CCN(Cc3ccccn3)CC2)cc1	2.88%
Cc1sc2ncnc(OCC(=O)NCc3cccs3)c2c1C	6.03%
CN(CCO)C(=O)c1cccc2c1-c1ccccc1C2=O	4.12%
Cc1ccc(C)c(SCC(=O)Nc2ccc(C)c(S(=O)(=O)N3CCOCC3)c2)c1	-13.4%
COc1ccc(C(=O)NCCCSC)cc1OC1CCN(C(C)C)CC1	-11.8%
Cc1ccc(-c2nc(N3CCN(C)CC3)c3ccccc3n2)cc1.Cl	-59.9%
CCCOc1ccc(N2C(=O)CC(SCc3nc4ccccc4[nH]3)C2=O)cc1 (stereo not shown)	-41.2%

Compound	hERG current change (%, negative = inhibition) at 10uM
CCCCCOC(=O)C1=C(C)NC(=O)NC1c1ccc2c(c1)OCO2 (stereo not shown)	6.41%
O=C(NCc1ccccc1CN1CCCC1)c1cc2ccccc2o1	-69.4%
Clc1ccc(Nc2c3c(nc4ncnn24)CCC3)cc1	8.29%
COc1cc(OC)c(OC)cc1CNC(=O)c1ccc(S(=O)(=O)N2CC(C)OC(C)C2)cc1 (stereo not shown)	-11%
COc1ccc(C(=O)OCn2nnc3ccccc3c2=O)cc1[N+](=O)[O-]	13.6%
COc1ccc(NC(=O)CC(C)CC(=O)NCc2ccc(F)cc2)c(OC)c1 (stereo not shown)	-4.08%
Cc1ccccc1CN1C2=NCCN2c2ccccc21.Cl	-53.7%
Cc1ccc(NC(=O)CSc2nnc([C@H](C)NC(=O)OC(C)(C)C)o2)c(C)c1	-6.67%
CCc1c(C)nc2ncnn2c1Nc1ccccc1C	-34.1%
CCN(CC)CCOC(=O)C1(c2ccc(OC)c(OC)c2)CCCC1.Cl	-16.9%
COc1ccc(-c2nn(-c3ccccc3)cc2CN2CCCO2)c(F)c1	3.95%
CN1CCN(Cc2nc(Cc3cccc(F)c3)no2)CC1c1ccccc1 (stereo not shown)	-18.2%
COc1cccc(N2CCN(CC(=O)NCc3cccs3)CC2)c1	-3.18%
COc1ccc(C(CCNCc2ccc(OC(C)C)cc2)C(C)C)cc1 (stereo not shown)	-39%
O=C(O)c1ccccc1C(=O)NCC(O)COc1ccc(Cl)cc1 (stereo not shown)	2.34%
Br.CCCn1c(=N)n(CC(=O)O)c2ccccc21	-5.8%
CC(/C=C/c1ccco1)=N\NC(=O)CNc1cccc(C)c1	18.1%
CC1CC(C)CN(CCCNC(=O)c2nn(C)c3c2CS(=O)(=O)c2ccccc2-3)C1 (stereo not shown)	-64.2%
Cn1c(=O)c2c(nc(SCCN3CCCCC3)n2Cc2ccc(Cl)cc2)n(C)c1=O	-72.3%
N#Cc1ccc(OCC(=O)N2CCN(S(=O)(=O)c3cccc(Cl)c3)CC2)cc1	-71.4%
CN(CCCNC(=O)CCC(=O)N1CCOc2ccc(Cl)cc21)Cc1ccccc1	-64.1%
Cc1cccc(NC(=S)NCCN2CCOCC2)c1C	13.9%
CCN(CC(=O)NCc1cccnc1)S(=O)(=O)c1ccc(OC)cc1	-28.3%

Compound	hERG current change (%, negative = inhibition) at 10uM
CCOC(=O)c1c(NC(=O)c2ccco2)sc2c1CCCCC2	9.58%
COCCN1CCN(C(=O)c2ccc3oc(CCc4ccccc4)nc3c2)CC1	-30.1%
CN(C)S(=O)(=O)c1cccc(NC(=O)CSc2nc3ccccc3[nH]2)c1	-22.2%
CCOC(=O)C1CCCN(CC(=O)Nc2c(C(=O)OC)[nH]c3ccc(Br)cc23)C1 (stereo not shown)	-30.9%
CC(=O)Nc1ccc2c(c1)nc(CCN1CCN(c3ccccn3)CC1)n2C	18.6%
CCOc1ccc(C2/C(=C(\O)c3ccc4c(c3)OCCO4)C(=O)C(=O)N2CCCN2CCOCC2)cc1OC (stereo not shown)	3.69%
Cc1ccc(CNC(=O)CCC2CCCN(Cc3ccc4cccc(F)c4n3)C2)o1 (stereo not shown)	-52.1%
COc1cc(C(=O)Nc2ccc(Br)cc2C(=O)c2ccccc2)cc(OC)c1OC	12.4%
Cc1ccc(C)c(Cn2c(CN(C)Cc3ccccc3)nc3c2c(=O)n(C)c(=O)n3C)c1	-51.3%
CC(NC(=O)NNC(N)=S)(C(F)(F)F)C(F)(F)F	4.68%
Cc1c(C(=O)N2CCN(c3ccccc3)CC2)oc2c(Cl)cccc12	4.82%
Cc1nc(CC(=O)NNS(=O)(=O)c2ccc(F)c(Cl)c2)cs1	20%
O=[N+]([O-])c1cccc(N(CC(O)CN2CCCC2)S(=O)(=O)c2ccccc2)c1 (stereo not shown)	-62.4%
Cc1ccc2sc(N(CCCN(C)C)C(=O)c3ccc(S(=O)(=O)N4CCOCC4)cc3)nc2c1C.Cl	-35.9%
Cc1nc2ccsc2c(=O)n1-c1cccc(Cl)c1	14.4%
COC(=O)C1CN(C(=O)C(C)Oc2cccc(C)c2C)c2ccccc2O1 (stereo not shown)	-8.63%
O=C(CCN1c2ccccc2Sc2ccccc21)OCC(=O)N1CCN(C(=O)c2ccco2)CC1	-66%
OCC(Br)CBr (stereo not shown)	23%
COc1ccc(-n2c(SCC(=O)O)nc3sc4c(c3c2=O)CCCC4)cc1	20.3%
O=C(NCc1cccc(Br)c1)C1CC2Cn3c(nc4ccccc43)C2N1c1ccccc1 (stereo not shown)	-20.5%
Cl.O=C(c1ccco1)N(CCCN1CCOCC1)c1nc(-c2ccc(Cl)cc2)cs1	-13.4%
CCN(CC)C(=O)Cn1cc(S(=O)(=O)CC(=O)Nc2ccc3c(c2)OCCO3)c2ccccc21	-9.47%
COc1ccc(S(=O)(=O)Oc2ccc(C(=S)N3CCOCC3)cc2OC)cc1	-0.365%

Compound	hERG current change (%, negative = inhibition) at 10uM
CCOC(=O)N1CCN(c2cccc(C)c2C)CC1	-2.36%
COc1ccc(C(c2nnnn2Cc2cccs2)N2CCN(c3ccccc3F)CC2)cc1OC.Cl (stereo not shown)	-39.6%
O=C(NCC(c1ccco1)N1CCCC1)c1ccccc1F (stereo not shown)	3.76%
COc1ccc(-c2c(C(C)=O)c(C)nc3sc4c(=N)n(N)cnc4c23)cc1	3.48%
CC1(c2ccc(OC(F)F)cc2)NC(=O)N(CC(=O)Nc2ccc(F)cc2)C1=O (stereo not shown)	-45.5%
Cc1cccc(N2CCN(C(=O)COc3ccc4ccc(=O)oc4c3)CC2)c1C	5.66%
CCc1ccc(N2CC(C(=O)OCC(=O)c3c(N)n(CC(C)C)c(=O)n(C)c3=O)CC2=O)cc1 (stereo not shown)	-7.72%
COC(C(=O)Nc1ccc(S(=O)(=O)Nc2ccc(C)c(C)c2)cc1)c1ccccc1 (stereo not shown)	15.3%
COc1ccccc1NC(=O)CSc1nc2sc3c(c2c(=O)n1-c1ccccc1)CCN(C)C3	-26%
Cc1cc(C)cc(NC(=O)C(=O)NCCc2c[nH]c3ccccc23)c1	14.9%
CCCCCCC(=O)N/N=C/c1c(O)n(C2CC2)c(=S)[nH]c1=O	-4.67%
CN(CCc1cnn(C)c1)Cc1cn(C)nc1-c1ccc2c(c1)OCCO2	5.94%
Cc1cccc(NC(=S)N(C)C2CCCCC2)c1	5.51%
CCOC(=O)C1CCCN(Cc2nc(N)nc(Nc3ccc(C)cc3)n2)C1 (stereo not shown)	-69.5%
Cc1nc2ccccn2c1C(=O)NCc1ccc2c(c1)OCO2	-0.471%
Cc1cc(=O)oc(C)c1C(=O)NCCCN1CCN(c2ccccc2F)CC1	-40.4%
Cc1csc(NC(=O)CSc2ccc(-c3ccc(F)cc3)nn2)n1	-26.8%
Fc1ccc(NC(=S)NC2CC3CCCC(C2)N3Cc2cccs2)cc1 (stereo not shown)	-59.5%
Cc1cc(C)n2cc(CSc3nnc(-c4ccccc4)o3)nc2n1	-38.3%
O=C(NCCc1c[nH]c2ccccc12)/C(=C\c1cccnc1)NC(=O)c1cccs1	-17%
COc1ccc(-n2c(C)c3c(OC)cccc(=O)c3c2C)cc1	-60.2%
Cc1cc(=O)oc2cc(OC(C)C(=O)NC3CCCC3)ccc12 (stereo not shown)	-33.4%
